# PubChem BioAssay (NCATS)
# Results filed as inconclusive are left out. Entries that show only a call come without a potency. Active and inactive are the calls of the source. Calls follow the shape of the dose curve; as a rule, active = well fitted curve in the direction sought with a large enough effect; inconclusive = small, poorly fitted or top-dose-only effect, or another doubt; inactive = no such curve, though single readings can be large; an effect the other way counts as inactive or inconclusive.
# Assays:
# [1] = Inducers of the Endoplasmic Reticulum Stress Response (ERSR) in human glioma: Validation (AID 504836)
# Method in brief: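 Stably transfected U87-MG human glioma cells carrying a GRP78-based luminescent sensor were seeded at 1000 cells/well, pin-dosed with compounds and incubated 16 h. Luciferase reagent was then added, and end-point luminescence was read after 10 min at room temperature.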
# [2] = molecular target: phosphoglycerate mutase (Leishmania major) (UniProt Q4Q090); test: qHTS Validation Assay to Find Inhibitors of Phosphoglycerate Mutase (AID 504548); also: series mostly up to about 58 µM
# From the text: NIH Molecular Libraries Probe Production Network [MLPCN]
# (§1) NIH Chemical Genomics Center [NCGC]
# PI Name: Malcolm Walkinshaw, University of Edinburgh
# Several species of the Trypanosomatidae family of parasitic protozoans cause a spectrum of diseases throughout the tropical and subtropical world. Sleeping sickness, caused by two subspecies of Trypanosoma brucei, is endemic to areas of sub-Saharan Africa, while Chagas disease, a manifestation of Trypanosoma cruzi infection, is prevalent throughout Central and South America. In addition, many species of Leishmania are responsible for a range of cutaneous and visceral diseases, causing ulcers, destructive lesions and kalaazar, a lethal infection of the viscera. Collectively, these organisms infect 30 million people worldwide (~500 million live in endemic areas), and account for ~130,000 deaths annually. Given their debilitating and prevalent nature, trypanosomatid parasites impose a heavy medical, economic and social burden on entire populations, primarily in the developing world. The problem is further exacerbated by the fact that existing treatments have progressed little in the past 50 years, and current drugs show high toxicity and poor efficacy.
# Blood-stream stages of T. brucei are entirely dependent on glycolysis as a source of ATP, and the tricarboxylic acid cycle and oxidative phosphorylation are both repressed. Glycolysis in axenically cultured T. cruzi, representing the intracellular pathogenic stage, is also essential for these parasites. […] Previous studies have shown that the glycolytic enzyme, phosphoglycerate mutase (PGAM), is a viable target for drugs to kill these parasites. […] Furthermore, the cobalt centers present within PGAM are only found in trypanosomatid and plant PGAMs, and are known to be required for activity, thereby providing an additional target. Moreover, trypanosomatid PGAMs are completely different from the enzyme that performs the same function in humans: the parasite and host enzymes share no structural or even mechanistic features; specificity is therefore unlikely to be an issue.
# NCGC Assay Protocol Summary:
# Briefly, 3ul of substrate buffer (all columns) are dispensed into Greiner white solid bottom 1536-well assay plates. Compounds are then transferred via Kalypsys pin tool equipped with 1536-pin array (10nl slotted pins, V&P Scientific, San Diego, CA). Following addition of compound, 1ul of Lm PGAM (1.25nM final concentration, columns […]) is added to initiate the reaction; columns 3-4 receive only TEA buffer as negative controls. […] Kinase-GloPlus reagent is added (2ul) and plates incubated for 10 minutes, before being transferred to a ViewLux high-throughput CCD imager (PerkinElmer) wherein single end-point measurements of luminescence are acquired using a clear filter. […]
# [3] = molecular target: Ubiquitin carboxyl-terminal hydrolase 1 (Homo sapiens) (UniProt O94782); test: Inhibitors of USP1/UAF1: Pilot qHTS (AID 504865);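 also: rhodamine fluorescence freed from ubiquitin-rhodamine substrate followed over time; top concentration of the series differs between compounds; nearly all actives have a fitted effect of over 35% in size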
# Method in brief: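 USP1/UAF1 complex at 1 nM preincubated 15 min at room temperature with compound, then Ub-Rho substrate added at 150 nM final. Fluorescence (480/540 nm) read kinetically in 50 mM HEPES pH 7.8, 0.5 mM EDTA, 1 mM TCEP, 0.1 mg/ml BSA, 0.01% Tween-20.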
# [4] = qHTS for Inhibitors of ATXN expression: Validation of Cytotoxic Assay (AID 588349);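 also: cells exposed to compound for 72 hr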
# Method in brief: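 HEK293, compound dose series, 72 hr / 37 degrees C; viability via CellTiter Glo (intracellular ATP).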
# [5] = qHTS for Inhibitors of ATXN expression: Validation (AID 588378); also: nearly all actives have a fitted effect of over 75% in size; also: potency is read from the fitted curve at half-maximal effect
# From the text: Spinocerebellar ataxia type 2 (SCA2) is a multisystem neurodegenerative disease caused by a dominantly-acting mutation leading to expansion of a polyQ domain in the ataxin-2 protein (ATXN2). SCA2 patients develop progressive ataxia and later lose function in other neuronal systems. Prominent parkinsonian signs develop in some patients. Similar to many neurodegenerative disorders, no symptomatic or disease-modifying treatments are known.
# The primary objective of project is to identify compounds inhibiting ATXN2 expression and to test them for efficacy in SCA2 mouse models. To this end, in a collaboration between Dr. Daniel Scoles and scientists at NCGC, a cell-based assay adapted to high-throughput screening has been developed to screen the NIH Molecular Libraries Small Molecule Repository (MLSMR).
# as §1
# NIH Molecular Libraries Probe Centers Network [MLPCN]
# Assay Submitter (PI): Stefan Pulst and Daniel Scoles, University of Utah
# 4 ul of HEK293-ATXN2-FFLuc cell suspension (TBD cells/microL in phenol-red free DMEM) are dispensed into Greiner white solid bottom 1536-well assay plates, yielding a final well density of TBD cells/well. Plates are incubated for 2 hrs at 37 degrees C in 5% humidified CO2 to allow cell attachment. Compounds are then transferred via Kalypsys pin tool equipped with 1536-pin array (10nl slotted pins, V&P Scientific, San Diego, CA). In addition, duplicate serial dilutions of the control compounds ChemBridge 5553825, a previously identified ATXN2 expression inhibitor, and a known luciferase inhibitor, are pin-transferred. After incubation at 37 degrees C in 5% humidified CO2 for 24 hrs, CellTiter-Fluor reagent (1 ul) (Promega, Madison, WI) is then added and plates are incubated for 30 minutes, before being transferred to a ViewLux high-throughput CCD imager (PerkinElmer), wherein single end-point fluorescence measurements are acquired using the 405 nm excitation/525 nm emission filter set to assess cell viability. Next, Bright-Glo luciferase substrate detection reagent (3 ul) (Promega, Madison, WI) is added to each well and incubated for an additional 5 minutes. Luminescence is then measured on the ViewLux imager equipped with a clear emission filter using a 2 sec exposure.
# [6] = molecular target: DNA dC->dU-editing enzyme APOBEC-3G (Homo sapiens) (UniProt Q9HC16); test: qHTS for inhibitors of Vif-A3G interactions: Validation (AID 588379)
# Method in brief: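 HeLa cells stably expressing Vif and A3G-eYFP, 700 cells/well, incubated overnight at 37 deg C, then exposed to compound overnight at 37 deg C. Inhibition of Vif-mediated degradation read as increased yellow fluorescence (Ex 488/Em 500-530) by laser-scanning cytometry.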
# phosphoglycerate mutase (Leishmania major), sequence (Q4Q090 1-553): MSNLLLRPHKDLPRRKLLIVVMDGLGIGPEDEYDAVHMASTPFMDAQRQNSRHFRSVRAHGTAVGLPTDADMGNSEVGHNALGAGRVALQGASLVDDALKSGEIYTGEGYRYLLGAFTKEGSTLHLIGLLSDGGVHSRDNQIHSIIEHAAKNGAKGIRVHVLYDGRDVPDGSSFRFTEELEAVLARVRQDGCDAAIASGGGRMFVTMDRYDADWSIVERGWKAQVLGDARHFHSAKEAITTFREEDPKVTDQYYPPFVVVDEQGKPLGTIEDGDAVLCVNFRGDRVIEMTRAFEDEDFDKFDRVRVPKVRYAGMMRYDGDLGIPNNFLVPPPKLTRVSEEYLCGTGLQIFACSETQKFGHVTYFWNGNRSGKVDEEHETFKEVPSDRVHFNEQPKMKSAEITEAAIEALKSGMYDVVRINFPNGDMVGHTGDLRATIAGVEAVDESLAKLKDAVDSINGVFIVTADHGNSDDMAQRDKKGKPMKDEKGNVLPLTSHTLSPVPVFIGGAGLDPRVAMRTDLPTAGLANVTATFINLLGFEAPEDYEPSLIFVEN
# Ubiquitin carboxyl-terminal hydrolase 1 (Homo sapiens), sequence (O94782 whole entry, looked up): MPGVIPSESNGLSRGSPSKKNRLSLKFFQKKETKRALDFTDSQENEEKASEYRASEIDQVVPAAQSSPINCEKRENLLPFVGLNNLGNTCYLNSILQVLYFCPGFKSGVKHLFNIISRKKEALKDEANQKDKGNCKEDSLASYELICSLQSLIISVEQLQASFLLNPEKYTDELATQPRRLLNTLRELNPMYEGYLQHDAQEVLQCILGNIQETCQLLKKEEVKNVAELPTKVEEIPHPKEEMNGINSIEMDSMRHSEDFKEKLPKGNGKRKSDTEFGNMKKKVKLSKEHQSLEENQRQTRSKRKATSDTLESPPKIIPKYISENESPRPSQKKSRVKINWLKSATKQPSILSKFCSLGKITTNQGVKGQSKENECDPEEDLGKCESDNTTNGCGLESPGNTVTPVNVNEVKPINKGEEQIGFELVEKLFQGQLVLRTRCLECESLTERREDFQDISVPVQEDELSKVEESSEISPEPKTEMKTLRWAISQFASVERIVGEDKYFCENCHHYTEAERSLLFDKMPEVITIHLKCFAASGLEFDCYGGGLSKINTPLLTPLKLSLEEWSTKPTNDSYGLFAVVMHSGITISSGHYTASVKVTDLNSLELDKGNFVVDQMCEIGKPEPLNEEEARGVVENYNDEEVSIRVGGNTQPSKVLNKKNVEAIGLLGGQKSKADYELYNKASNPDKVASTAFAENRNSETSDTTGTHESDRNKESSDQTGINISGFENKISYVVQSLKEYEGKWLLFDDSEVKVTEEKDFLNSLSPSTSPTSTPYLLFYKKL
# DNA dC->dU-editing enzyme APOBEC-3G (Homo sapiens), sequence (Q9HC16 whole entry, looked up): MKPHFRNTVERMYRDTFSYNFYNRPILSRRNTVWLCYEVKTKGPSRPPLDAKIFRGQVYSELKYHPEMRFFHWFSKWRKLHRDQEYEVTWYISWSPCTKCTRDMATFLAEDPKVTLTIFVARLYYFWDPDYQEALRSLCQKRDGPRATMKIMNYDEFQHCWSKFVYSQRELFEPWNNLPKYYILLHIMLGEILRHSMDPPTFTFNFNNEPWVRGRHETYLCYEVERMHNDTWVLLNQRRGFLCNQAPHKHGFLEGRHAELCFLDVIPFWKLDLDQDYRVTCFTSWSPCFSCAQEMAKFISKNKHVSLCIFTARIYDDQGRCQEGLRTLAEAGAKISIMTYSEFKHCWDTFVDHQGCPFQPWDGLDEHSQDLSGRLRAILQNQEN
compound,measurement,setting,value
OCCN1CCN(CCCN2c3ccccc3C=Cc3ccccc32)CC1,outcome,[1],inactive
CSc1ccc(C(=O)c2[nH]c(=O)[nH]c2C)cc1,outcome,[1],inactive
CN(C)CCOC(c1ccccc1)c1ccccc1,outcome,[1],inactive
COC(=O)C1=CCCN(C)C1,outcome,[2],inactive
same,outcome,[1],inactive
same,Potency,[3],inactive
same,outcome,[4],inactive
same,Potency,[5],inactive
CC(C)(C)c1ccc(C(=O)CCCN2CCC(OC(c3ccccc3)c3ccccc3)CC2)cc1,outcome,[1],inactive
O=C(O)c1nn(Cc2ccc(Cl)cc2Cl)c2ccccc12,outcome,[2],inactive
same,Potency,[3],inactive
same,outcome,[4],inactive
same,Potency,[5],inactive
same,outcome,[6],inactive
NC(=O)CN1CCCC1=O,outcome,[2],inactive
same,outcome,[1],inactive
same,Potency,[3],inactive
same,outcome,[4],inactive
same,Potency,[5],inactive
OCc1cc(C(O)CNCCCCCCOCCCCc2ccccc2)ccc1O (stereo unspecified),outcome,[1],inactive
CN(C)CCC(c1ccccc1)c1ccccn1 (stereo unspecified),outcome,[1],inactive
CN(C)CC[C@@H](c1ccc(Cl)cc1)c1ccccn1,outcome,[1],inactive
C[C@]12CCC(=O)C=C1CC[C@@H]1[C@@H]2[C@@H](O)C[C@@]2(C)[C@H]1CC[C@]2(O)C(=O)CO,outcome,[1],inactive
COC(=O)[C@@H](N)Cc1ccc(O)c(O)c1,outcome,[1],inactive
COc1ccc(C(=O)N2CCCC2=O)cc1,outcome,[2],inactive
same,outcome,[1],inactive
same,Potency,[3],inactive
same,outcome,[4],inactive
same,Potency,[5],inactive
same,outcome,[6],inactive
CCCCNc1c(C(=O)OCC)c(C)nc2c1cnn2CC,outcome,[1],inactive
Brc1c(NC2=NCCN2)ccc2nccnc12,outcome,[1],inactive
CCN(CC)CC(=O)Nc1c(C)cccc1C,outcome,[1],inactive
CC(N)C(=O)OC(C)(C)Cc1ccc(Cl)cc1 (stereo unspecified),outcome,[1],inactive
COc1ccc2c(c1)c(CC(=O)O)c(C)n2C(=O)c1ccc(Cl)cc1,outcome,[1],inactive
C[C@]12CCC(=O)C=C1CC[C@@H]1[C@@H]2CC[C@@]2(C)[C@H]1CC[C@]2(O)C(=O)CO,outcome,[1],inactive
NS(=O)(=O)c1cc2c(cc1Cl)NCNS2(=O)=O,outcome,[1],inactive
NCCc1ccc(O)c(O)c1,outcome,[1],inactive
COc1ccc(CCN(C)CCCC(C#N)(c2cc(OC)c(OC)c(OC)c2)C(C)C)cc1OC (stereo unspecified),outcome,[1],inactive
Cn1cnc2c1c(=O)[nH]c(=O)n2C,outcome,[1],inactive
CC(C)(C)c1ccc(C(O)CCCN2CCC(C(O)(c3ccccc3)c3ccccc3)CC2)cc1 (stereo unspecified),outcome,[1],inactive
COc1ccccc1N1CCN(CC(O)COc2cccc3ccccc23)CC1 (stereo unspecified),outcome,[1],inactive
C[n+]1cc2c3c(ccc2c2ccc4cc5c(cc4c21)OCO5)OCO3,outcome,[1],inactive
CN(C)C/C=C(/c1ccc(Br)cc1)c1cccnc1,outcome,[1],inactive
N[C@@H](Cc1c[nH]c2ccc(O)cc12)C(=O)O,outcome,[1],inactive
Nc1c2c(nc3ccccc13)CCCC2O (stereo unspecified),outcome,[1],inactive
CC(C)NCC(O)COc1ccc(COCCOC(C)C)cc1 (stereo unspecified),outcome,[1],inactive
C[C@]12CCC(=O)C=C1CC[C@@H]1[C@@H]2C(=O)C[C@@]2(C)[C@H]1CC[C@]2(O)C(=O)CO,outcome,[1],inactive
OC(CN1CCC(Cc2ccc(F)cc2)CC1)c1ccc(Cl)cc1 (stereo unspecified),outcome,[1],inactive
CC[C@H]1CN2CCc3cc(OC)c(OC)cc3[C@@H]2C[C@@H]1C[C@H]1NCCc2cc(OC)c(OC)cc21,Potency,[5],0.282 µM (active)
COC(=O)C1=C(C)NC(C)=C(C(=O)OC)C1c1ccccc1[N+](=O)[O-],Potency,[5],11.2 µM (active)
